The full ranking holds about 33,000 sequences; the median of “E-score (-0.5 to 0.5)” is about -0.016, and the highest 2% start at about 0.32. This excerpt belongs to a sample that is enriched for the highest values.

This test addresses T1, Stp1 (UniProt B3LFK1).
T1 sequence: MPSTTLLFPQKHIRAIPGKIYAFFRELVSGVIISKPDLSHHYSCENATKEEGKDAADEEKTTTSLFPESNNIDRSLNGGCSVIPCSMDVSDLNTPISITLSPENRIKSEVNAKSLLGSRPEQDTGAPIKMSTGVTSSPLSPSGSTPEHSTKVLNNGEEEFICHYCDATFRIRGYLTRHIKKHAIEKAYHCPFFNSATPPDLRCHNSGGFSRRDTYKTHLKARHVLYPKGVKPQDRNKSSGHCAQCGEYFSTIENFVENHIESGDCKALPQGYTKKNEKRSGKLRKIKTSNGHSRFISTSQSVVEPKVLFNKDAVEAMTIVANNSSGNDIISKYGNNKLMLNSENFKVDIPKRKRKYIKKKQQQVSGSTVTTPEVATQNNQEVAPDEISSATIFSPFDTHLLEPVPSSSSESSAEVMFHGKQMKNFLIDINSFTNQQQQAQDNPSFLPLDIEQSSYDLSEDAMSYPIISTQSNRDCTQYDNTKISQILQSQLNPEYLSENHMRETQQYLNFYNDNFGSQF
Put plainly: PBM E-score (8-mer binding enrichment) (E-score (-0.5 to 0.5)); higher = stronger / more preferred TF binding. The following applies: protein concentration: 200 nM; construct: GST-full length. As to the method:
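Universal 'all 10-mer' protein binding microarrays (Agilent AMADID 015681) probed with GST-tagged S. cerevisiae TFs (full-length or DBD) made by in vitro transcription/translation (PURExpress), about 100-200 nM. Bound TF was detected with fluorescent anti-GST. Each ungapped 8-mer (which stands for itself and its reverse complement) is scored by the PBM enrichment score (E-score), a modified Wilcoxon-Mann-Whitney statistic from -0.5 to +0.5, computed with the Universal PBM Analysis Suite. Scale: above 0.35 generally sequence-specific binding.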
Turning to CACTGCCG, the “PBM E-score” value stood at 0.336.

For the sequence CCGAGGCC, the “PBM E-score” value is -0.22.

With TGAGCGAA, the “PBM E-score” value turned out to be 0.0336.

On to CGGAAACA, for which the “PBM E-score” value is -0.0866.

For ACCGCGCG, the “PBM E-score” value came out at 0.209.

Turning to ACGCCTAC, the “PBM E-score” value is -0.0656.

Turning to AGAGCTTG, the “PBM E-score” value turned out to be -0.106.

As for AGGCCGGG, the “PBM E-score” value worked out at -0.163.

With ACGCGCTG, the “PBM E-score” value amounted to 0.119.

With AAGCTCAT, the “PBM E-score” value is -0.206.

In the case of AACACGGG, the “PBM E-score” value was 0.116.

As for CTCGCGGA, the “PBM E-score” value is -0.0275.

On to AATGTAGC, for which the “PBM E-score” value came out at -0.0806.

Turning to AGCGCAAA, the “PBM E-score” value was -0.0739.

For the sequence ATACGGAA, the “PBM E-score” value was found to be 0.268.

With CAGTAACG, the “PBM E-score” value came out at 0.0111.

In the case of GAACTGAC, the “PBM E-score” value was 0.0623.

For the sequence CAAGCGGC, the “PBM E-score” value is 0.466.

In the case of TGCACAAA, the “PBM E-score” value was found to be 0.0921.

For the sequence GGCTTGGA, the “PBM E-score” value came to -0.128.

ACGGCGCT: the “PBM E-score” value amounted to 0.481.

As for ATATGGGC, the “PBM E-score” value is -0.0537.

In the case of GCCTCGAC, the “PBM E-score” value was 0.0115.

Turning to TCCCAGGA, the “PBM E-score” value is -0.255.

CCGTACGC: the “PBM E-score” value is 0.327.

GACGCGAC: the “PBM E-score” value is -0.0598.

With ACGTCGTG, the “PBM E-score” value worked out at -0.00714.

With CCGAGGCA, the “PBM E-score” value was 0.179.

Turning to AGCGGCAC, the “PBM E-score” value was 0.457.

As to CTAGAAAA, the “PBM E-score” value is -0.0127.

As for AAGCCGGG, the “PBM E-score” value stood at -0.211.

With GGCGCGCC, the “PBM E-score” value was found to be 0.423.

On to CGGCGCCA, for which the “PBM E-score” value came to 0.463.

Take AAGGGCGC: the “PBM E-score” value worked out at 0.354.

With CTACGGAA, the “PBM E-score” value is 0.0958.

For the sequence GCCTTGCA, the “PBM E-score” value came to 0.33.

On to ATTCGCCC, for which the “PBM E-score” value was -0.0713.

Turning to CCCCGTTC, the “PBM E-score” value came to -0.235.

Consider GTAAGAGA, for which the “PBM E-score” value is -0.0111.

On to GCTATCCA, for which the “PBM E-score” value is -0.0017.

In the case of AAGGCGCC, the “PBM E-score” value was determined as 0.424.

As for AGTGCGGG, the “PBM E-score” value amounted to -0.0896.

For the sequence GGACTCTA, the “PBM E-score” value is -0.344.

Consider GTGCCCAC, for which the “PBM E-score” value stood at -0.00488.

As for ATGACCAA, the “PBM E-score” value came to -0.0118.

With AGGTTGCC, the “PBM E-score” value worked out at -0.0941.

For the sequence ATCGCCGA, the “PBM E-score” value is 0.212.

With GGCCGCGA, the “PBM E-score” value worked out at -0.0392.

For TAATTTCA, the “PBM E-score” value is 0.242.

CGCAGTTA: the “PBM E-score” value was 0.0737.

Consider ATTCCGCA, for which the “PBM E-score” value was found to be 0.0903.

Consider AAGGCGTA, for which the “PBM E-score” value was 0.234.

Take CACGCCGG: the “PBM E-score” value is -0.0191.

Turning to ACGCGGTC, the “PBM E-score” value stood at -0.0102.

Take GCTCGCCC: the “PBM E-score” value was -0.205.

For the sequence GCGGCCCC, the “PBM E-score” value worked out at 0.176.

CGGGCACA: the “PBM E-score” value came to -0.106.

For the sequence CCTACATC, the “PBM E-score” value is -0.191.

Take CATTCGAC: the “PBM E-score” value was -0.0891.

Turning to ACCGGCAA, the “PBM E-score” value was -0.0651.

Take AACCGCGC: the “PBM E-score” value was 0.167.

On to AATGCCGT, for which the “PBM E-score” value was determined as 0.485.

Regarding GCACGGCC, the “PBM E-score” value was found to be 0.415.

Take AAAAACGC: the “PBM E-score” value turned out to be 0.125.

For the sequence GAAATGCC, the “PBM E-score” value came out at 0.358.

For ATTCGCCG, the “PBM E-score” value worked out at 0.328.

GAGGCAGA: the “PBM E-score” value turned out to be -0.118.

Turning to ATCTAGCG, the “PBM E-score” value turned out to be -0.0611.

For CGGCAGCC, the “PBM E-score” value came out at 0.216.

In the case of GCCGTAAA, the “PBM E-score” value came to 0.369.

As to GTTTCTCA, the “PBM E-score” value was -0.115.

Turning to TAACCACA, the “PBM E-score” value was -0.022.

ATCCGTGC: the “PBM E-score” value amounted to 0.41.

Regarding CCGGCTCG, the “PBM E-score” value amounted to -0.0179.

As to GCTGATCC, the “PBM E-score” value was found to be -0.116.

Consider CTTTCTCC, for which the “PBM E-score” value is -0.244.

In the case of ACCGCCGC, the “PBM E-score” value is 0.389.

As to ACCGGCGG, the “PBM E-score” value was found to be 0.0942.

Take ATGCCTCG: the “PBM E-score” value was 0.412.

As to ATTACTTC, the “PBM E-score” value was determined as -0.0579.

For AGTCCTTG, the “PBM E-score” value is -0.0837.

With GGCCGCAC, the “PBM E-score” value was 0.289.

With GCTTAGAC, the “PBM E-score” value worked out at -0.11.

Consider GCTTTGTA, for which the “PBM E-score” value was 0.135.

As to AAGCGGTC, the “PBM E-score” value was determined as -0.149.

On to CACCGCAA, for which the “PBM E-score” value was 0.0442.

As for AAATGTCT, the “PBM E-score” value is -0.057.

Take CCCGTGCG: the “PBM E-score” value stood at 0.332.

(Values after the supplement of paper PMC3334620.)
